Experimental data published in the supplement of paper PMC11732987, “Enantioselective OTUD7B fragment discovery through chemoproteomics screening and high-throughput optimisation” (Communications Chemistry, 2025).

Tests used:
Assay in all cases: log2 ratio of Biotin-Ahx-Ub-VS probe labelling (fragment/DMSO); higher = less target engagement (more negative = stronger competition), active = hit call of the paper (q ≤ 0.05, log2 ratio ≤ -1)
Conditions in all cases: compound concentration: 200 uM; treatment time: 3 h
[1] = target: T1, ALG13 (UniProt Q9NP73)
T1 sequence (whole entry): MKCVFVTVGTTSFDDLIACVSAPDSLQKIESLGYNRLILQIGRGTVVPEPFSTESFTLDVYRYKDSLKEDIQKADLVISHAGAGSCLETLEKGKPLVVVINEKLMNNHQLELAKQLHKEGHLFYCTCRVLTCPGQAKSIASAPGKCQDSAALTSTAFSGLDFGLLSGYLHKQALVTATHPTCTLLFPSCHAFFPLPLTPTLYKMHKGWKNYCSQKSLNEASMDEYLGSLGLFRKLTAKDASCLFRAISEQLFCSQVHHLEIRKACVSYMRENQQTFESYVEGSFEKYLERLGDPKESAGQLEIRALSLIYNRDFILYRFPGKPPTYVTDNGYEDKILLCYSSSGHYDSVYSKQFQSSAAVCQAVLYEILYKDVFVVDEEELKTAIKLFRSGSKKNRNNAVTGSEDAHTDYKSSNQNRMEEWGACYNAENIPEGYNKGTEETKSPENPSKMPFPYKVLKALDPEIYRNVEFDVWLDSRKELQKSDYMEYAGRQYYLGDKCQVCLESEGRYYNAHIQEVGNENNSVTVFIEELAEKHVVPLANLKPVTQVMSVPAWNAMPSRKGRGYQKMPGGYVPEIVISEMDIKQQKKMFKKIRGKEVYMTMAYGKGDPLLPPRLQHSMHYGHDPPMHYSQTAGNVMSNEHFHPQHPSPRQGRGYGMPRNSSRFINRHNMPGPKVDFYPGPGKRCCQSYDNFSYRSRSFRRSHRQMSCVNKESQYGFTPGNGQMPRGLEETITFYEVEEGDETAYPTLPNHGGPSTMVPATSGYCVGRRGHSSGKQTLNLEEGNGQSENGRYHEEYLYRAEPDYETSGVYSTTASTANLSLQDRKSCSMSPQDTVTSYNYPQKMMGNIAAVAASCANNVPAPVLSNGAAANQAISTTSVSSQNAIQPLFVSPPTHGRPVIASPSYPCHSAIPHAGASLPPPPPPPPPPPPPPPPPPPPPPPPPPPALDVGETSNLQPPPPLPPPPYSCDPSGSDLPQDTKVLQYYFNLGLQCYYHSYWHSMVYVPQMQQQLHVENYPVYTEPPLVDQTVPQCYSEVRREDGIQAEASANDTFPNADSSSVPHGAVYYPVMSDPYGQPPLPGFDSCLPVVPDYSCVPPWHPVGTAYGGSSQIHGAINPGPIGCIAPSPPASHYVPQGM
Method in brief: (§1)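 Lysate from HEK293T cells, 495 µg per sample in Tris/CHAPS/IGEPAL buffer with protease inhibitors, was treated for 3 h in triplicate with fragment at 200 µM or vehicle. Biotin-Ahx-Ub-VS was next added at 0.5 µM final for 1 h. The labelled DUBs were enriched with NeutrAvidin, digested with LysC and trypsin, and run by diaPASEF LC-MS/MS, with values given as average log2 fragment/vehicle ratios by unpaired t-test on global-median-normalised Spectronaut quantities of proteins with ≥2 unique peptides.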

[2] = target: ATXN3 (UniProt P54252)
Method in brief: as §1

[3] = target: T2, BAP1 (UniProt Q92560)
T2 sequence (whole entry): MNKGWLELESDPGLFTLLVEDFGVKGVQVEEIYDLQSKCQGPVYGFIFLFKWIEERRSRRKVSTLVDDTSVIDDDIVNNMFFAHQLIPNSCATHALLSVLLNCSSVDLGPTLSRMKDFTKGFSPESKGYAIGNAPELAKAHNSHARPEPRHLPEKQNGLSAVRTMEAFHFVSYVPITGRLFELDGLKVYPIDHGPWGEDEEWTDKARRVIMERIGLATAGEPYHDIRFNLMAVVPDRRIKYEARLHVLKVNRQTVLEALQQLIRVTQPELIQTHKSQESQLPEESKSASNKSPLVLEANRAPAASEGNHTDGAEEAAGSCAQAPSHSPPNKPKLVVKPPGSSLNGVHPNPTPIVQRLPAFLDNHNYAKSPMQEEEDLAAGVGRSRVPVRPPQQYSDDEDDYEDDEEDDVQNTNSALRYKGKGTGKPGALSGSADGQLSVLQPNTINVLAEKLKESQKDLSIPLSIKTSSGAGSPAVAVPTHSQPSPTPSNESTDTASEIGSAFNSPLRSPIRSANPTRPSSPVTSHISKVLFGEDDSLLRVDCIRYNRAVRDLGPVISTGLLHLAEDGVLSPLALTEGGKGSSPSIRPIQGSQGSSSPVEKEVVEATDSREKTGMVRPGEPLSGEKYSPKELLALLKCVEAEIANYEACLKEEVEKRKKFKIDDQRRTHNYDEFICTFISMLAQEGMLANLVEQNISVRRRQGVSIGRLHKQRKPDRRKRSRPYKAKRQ
Method in brief: as §1

[4] = target: EIF3F (UniProt O00303)
Method in brief: as §1

[5] = target: EIF3H (UniProt O15372)
Method in brief: as §1

[6] = target: T3, FAM105A (UniProt Q9NUU6)
T3 sequence (whole entry): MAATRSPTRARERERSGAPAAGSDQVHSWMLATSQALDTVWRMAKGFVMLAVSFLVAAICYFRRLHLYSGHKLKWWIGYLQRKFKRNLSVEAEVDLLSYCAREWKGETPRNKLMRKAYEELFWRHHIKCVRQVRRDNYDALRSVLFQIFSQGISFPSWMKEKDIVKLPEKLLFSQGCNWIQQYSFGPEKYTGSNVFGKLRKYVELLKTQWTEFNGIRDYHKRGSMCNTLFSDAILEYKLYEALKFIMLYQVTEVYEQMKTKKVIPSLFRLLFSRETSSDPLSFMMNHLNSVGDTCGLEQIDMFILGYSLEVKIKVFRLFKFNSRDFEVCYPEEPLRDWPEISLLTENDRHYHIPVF
Method in brief: as §1

[7] = target: OTUB1 (UniProt Q96FW1)
Method in brief: as §1

[8] = target: T4, OTUD4 (UniProt Q01804)
T4 sequence (whole entry): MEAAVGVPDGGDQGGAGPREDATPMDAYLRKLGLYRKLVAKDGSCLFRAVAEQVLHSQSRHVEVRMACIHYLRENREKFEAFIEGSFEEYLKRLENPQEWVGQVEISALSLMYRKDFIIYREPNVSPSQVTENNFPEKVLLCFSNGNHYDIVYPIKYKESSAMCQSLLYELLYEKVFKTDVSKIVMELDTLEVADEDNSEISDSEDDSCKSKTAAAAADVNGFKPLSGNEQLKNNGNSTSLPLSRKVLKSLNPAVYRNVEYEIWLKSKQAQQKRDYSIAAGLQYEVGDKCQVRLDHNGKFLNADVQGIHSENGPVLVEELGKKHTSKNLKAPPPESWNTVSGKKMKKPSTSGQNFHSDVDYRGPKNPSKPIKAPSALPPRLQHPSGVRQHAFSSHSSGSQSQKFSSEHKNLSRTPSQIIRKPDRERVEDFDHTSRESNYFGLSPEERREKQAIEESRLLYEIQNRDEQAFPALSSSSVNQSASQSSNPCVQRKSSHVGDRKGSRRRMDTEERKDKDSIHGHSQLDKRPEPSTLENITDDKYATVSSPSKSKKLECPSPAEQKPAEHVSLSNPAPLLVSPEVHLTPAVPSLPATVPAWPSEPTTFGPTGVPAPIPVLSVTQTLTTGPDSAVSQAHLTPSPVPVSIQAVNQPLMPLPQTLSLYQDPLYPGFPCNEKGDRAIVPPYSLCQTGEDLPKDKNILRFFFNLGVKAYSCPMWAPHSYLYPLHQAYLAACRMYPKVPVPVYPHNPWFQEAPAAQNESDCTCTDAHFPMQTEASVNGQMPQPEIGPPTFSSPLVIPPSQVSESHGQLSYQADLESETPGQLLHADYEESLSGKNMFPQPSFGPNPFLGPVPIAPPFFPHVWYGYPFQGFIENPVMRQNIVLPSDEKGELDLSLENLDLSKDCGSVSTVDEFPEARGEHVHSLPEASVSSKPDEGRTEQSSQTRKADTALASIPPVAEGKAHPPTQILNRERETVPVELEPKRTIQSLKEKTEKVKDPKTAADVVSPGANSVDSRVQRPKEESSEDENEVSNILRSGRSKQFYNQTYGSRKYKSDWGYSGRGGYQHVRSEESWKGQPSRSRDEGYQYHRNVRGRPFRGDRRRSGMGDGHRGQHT
Method in brief: as §1

[9] = target: T5, OTUD5 (UniProt Q96G74)
T5 sequence (whole entry): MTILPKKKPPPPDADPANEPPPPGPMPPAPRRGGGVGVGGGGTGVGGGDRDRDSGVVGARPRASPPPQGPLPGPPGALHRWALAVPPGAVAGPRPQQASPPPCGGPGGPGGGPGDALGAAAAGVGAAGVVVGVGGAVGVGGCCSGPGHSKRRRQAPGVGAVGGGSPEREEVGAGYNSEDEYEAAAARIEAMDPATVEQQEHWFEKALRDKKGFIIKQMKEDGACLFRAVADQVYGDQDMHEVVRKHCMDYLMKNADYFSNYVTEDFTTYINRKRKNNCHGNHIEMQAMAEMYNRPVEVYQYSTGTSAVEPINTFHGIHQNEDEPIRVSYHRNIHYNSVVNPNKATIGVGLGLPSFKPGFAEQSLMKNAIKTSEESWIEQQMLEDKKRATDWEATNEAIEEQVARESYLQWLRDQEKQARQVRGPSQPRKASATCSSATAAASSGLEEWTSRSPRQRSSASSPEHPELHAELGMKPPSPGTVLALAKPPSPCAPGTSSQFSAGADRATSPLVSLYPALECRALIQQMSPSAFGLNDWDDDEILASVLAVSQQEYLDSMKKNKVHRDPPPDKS
Method in brief: as §1

Measured: log2 ratio of Biotin-Ahx-Ub-VS probe labelling

OTUB1, sequence (Q96FW1 whole entry): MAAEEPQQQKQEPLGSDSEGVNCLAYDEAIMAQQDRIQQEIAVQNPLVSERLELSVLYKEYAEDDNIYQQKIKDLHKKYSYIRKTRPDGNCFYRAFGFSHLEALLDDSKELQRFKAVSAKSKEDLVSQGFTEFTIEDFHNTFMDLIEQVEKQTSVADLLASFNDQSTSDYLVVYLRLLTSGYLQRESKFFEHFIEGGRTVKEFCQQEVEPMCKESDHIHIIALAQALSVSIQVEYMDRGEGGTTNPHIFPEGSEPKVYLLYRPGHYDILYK
EIF3H, sequence (O15372 whole entry): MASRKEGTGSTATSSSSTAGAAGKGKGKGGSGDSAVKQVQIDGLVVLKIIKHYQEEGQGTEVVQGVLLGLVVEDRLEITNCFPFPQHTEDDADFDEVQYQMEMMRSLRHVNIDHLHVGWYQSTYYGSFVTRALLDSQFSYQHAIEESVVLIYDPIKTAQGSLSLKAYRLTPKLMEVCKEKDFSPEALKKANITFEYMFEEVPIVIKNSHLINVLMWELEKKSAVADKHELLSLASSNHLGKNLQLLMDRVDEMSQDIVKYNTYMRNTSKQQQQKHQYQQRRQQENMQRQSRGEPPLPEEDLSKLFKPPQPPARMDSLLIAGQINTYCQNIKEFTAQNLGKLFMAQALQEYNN
EIF3F, sequence (O00303 whole entry): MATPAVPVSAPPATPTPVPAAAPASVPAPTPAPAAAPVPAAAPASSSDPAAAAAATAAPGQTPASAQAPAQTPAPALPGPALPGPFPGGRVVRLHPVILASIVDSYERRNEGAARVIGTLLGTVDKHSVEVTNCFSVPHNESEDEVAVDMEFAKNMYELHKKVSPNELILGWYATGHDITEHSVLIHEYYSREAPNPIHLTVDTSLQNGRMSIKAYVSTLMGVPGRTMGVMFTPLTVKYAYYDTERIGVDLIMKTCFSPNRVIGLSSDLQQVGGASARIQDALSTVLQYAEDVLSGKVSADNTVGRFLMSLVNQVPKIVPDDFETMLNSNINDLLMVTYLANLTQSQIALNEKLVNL
ATXN3, sequence (P54252 whole entry): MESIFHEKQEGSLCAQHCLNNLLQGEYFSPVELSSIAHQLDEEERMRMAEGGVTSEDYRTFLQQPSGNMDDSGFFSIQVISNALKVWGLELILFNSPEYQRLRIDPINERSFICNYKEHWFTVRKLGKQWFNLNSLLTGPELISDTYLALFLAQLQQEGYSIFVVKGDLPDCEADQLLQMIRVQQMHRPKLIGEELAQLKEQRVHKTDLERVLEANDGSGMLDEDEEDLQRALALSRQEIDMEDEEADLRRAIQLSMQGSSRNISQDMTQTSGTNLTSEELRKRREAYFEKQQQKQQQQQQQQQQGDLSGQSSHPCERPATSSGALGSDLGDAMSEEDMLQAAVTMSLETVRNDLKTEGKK

Cl.O=C(CCl)NCc1ccnc(Oc2ccccc2F)c1
active: [3] -3.99
inactive: [1] 0.177 | [2] -0.51 | [4] -0.072 | [5] -0.589 | [6] -0.0684 | [7] -0.232 | [8] -0.244 | [9] -0.524
